Our source for the Potency and max response values is PubChem BioAssay (NCATS).

Values joined by “and” are separate entries in the source; they are usually repeats but may differ in a detail not shown here. Equal values may be shown once. Records with an inconclusive call do not appear. Active and inactive are the calls of the source. Calls follow the shape of the dose curve; as a rule, active = well fitted curve in the direction sought with a large enough effect; inconclusive = small, poorly fitted or top-dose-only effect, or another doubt; inactive = no such curve, though single readings can be large or run the other way.
% is scaled to controls: 0 for no effect and ±100 for the full control effect; potency is read from the fitted curve at half-maximal effect.

The assay in a line: qHTS Assay for Identifying Gametocytocidal Compounds (AID 743244).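 As to max response: actives lower the fluorescent signal which means gametocytes are killed.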 The conditions noted are these: P. falciparum 3D7 stage III-V gametocytes, alamarBlue, 72 h; max response: hits give low values. An outline of the steps:
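Fluorescence at Ex 525/Em 598 nm, recorded 24 h after alamarBlue addition, reports residual metabolic activity of 3D7 gametocytes (stages III–V) following 72 h compound exposure at 37 °C, 5% CO2.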
In the case of `NC(N)=NN=C(/C=C/c1ccc([N+](=O)[O-])o1)/C=C/c1ccc([N+](=O)[O-])o1`, the Potency is 7.94 µM (active). As to `CCN(CC)C(C)C(=O)c1ccccc1` (stereo not drawn), the max response was 2.91% (inactive). Take `ClC1=C(Cl)C2(Cl)C(CBr)CC1(Cl)C2(Cl)Cl` (stereo not drawn): the max response is -1.6% (inactive).

Regarding `CC(C)=CCN1CC[C@@]2(C)c3cc(O)ccc3C[C@@H]1[C@@H]2C`, the max response was -13.8% (inactive). `CCOC(=O)c1cncn1C(C)c1ccccc1` (stereo not drawn): the max response was -8.82% (inactive). Consider `CN1C(=O)CN=C(c2ccccc2)c2cc([N+](=O)[O-])ccc21`, for which the max response was 4.86% (inactive). Turning to `CC[C@H]1C[C@H]2[C@@H]3CCC4=CC(=O)CC[C@@H]4[C@H]3CC[C@]2(C)[C@H]1O`, the max response was -17.8% (inactive). As for `COc1ccc2c3c1O[C@H]1[C@@H](O)C=C[C@H]4[C@@H](C2)N(C)CC[C@@]341`, the max response was 7.49% (inactive). Turning to `C#C[C@]1(O)C=C[C@H]2[C@@H]3CCC4=CC(=O)CC[C@@H]4[C@H]3CC[C@@]21CC`, the max response was 2.38% (inactive). Turning to `O=C(N[C@H]1N=C(c2ccccc2F)c2cccc3c2N(CC3)C1=O)c1cc2ccccc2[nH]1`, the max response was -4.83% (inactive).

As for `COc1ccc(CN2CCNCC2)c(OC)c1OC`, the max response was -9.77% (inactive). For `O=C(Nc1ccc(Cl)cc1)Nc1ccc(Cl)c(Cl)c1`, the Potency is 15.8 µM (active) and 29.6 µM (active). As to `CN(C)C(=O)Oc1cc(OC(=O)N(C)C)cc(C(O)CNC(C)(C)C)c1` (stereo not drawn), the max response was 14.4% (inactive). On the same count and under the same terms, for `CCC1(CC)C(=O)NC(=O)NC1=O` the value was -6.5% (inactive); for `COc1cc(C[C@@H](C)N)c(OC)cc1C`, -6.71% (inactive). As for `Cc1nnc2n1-c1sc(CCC(=O)N3CCOCC3)cc1C(c1ccccc1Cl)=NC2`, the max response is -5.44% (inactive) and -14.1% (inactive). For the compound `CCCOC(=O)Cc1ccc(OCC(=O)N(CC)CC)c(OC)c1`, the max response was -6.3% (inactive). `CCC1(c2cccc(O)c2)CCCCN(C)C1` (stereo not drawn): the max response is 11.4% (inactive). With `NC(=O)OCCCc1ccccc1`, the max response is -5.39% (inactive). As for `C[C@]12CC[C@H](O)CC1=CC[C@@H]1[C@@H]2CC[C@]2(C)C(=O)CC[C@@H]12`, the max response was -7.96% (inactive). Same read-out and setting: next, `CCCC(C)C1(CC)C(=O)N=C(S)NC1=O` (stereo not drawn): 6.11% (inactive). As for `CCN(CC)Cc1nccn1-c1ccc([N+](=O)[O-])cc1C(=O)c1ccccc1Cl`, the Potency is 16.6 µM (active).

Take `Nc1ccc(N)cc1`: the max response was -1.22% (inactive). `COc1cc(CC(C)N)c(OC)cc1Br` (stereo not drawn): the max response was -17.7% (inactive) and 14.6% (inactive). Take `OC(O)C(Cl)(Cl)Cl`: the max response was -5.08% (inactive). For `Cc1c(Cl)c(=O)oc2cc(OP(=O)(OCCCl)OCCCl)ccc12`, the max response was 22.1% (inactive). Regarding `CN1C(=O)[C@@H](NC(=O)c2cc3ccccc3[nH]2)N=C(c2ccccc2)c2ccccc21`, the max response is -6.73% (inactive). Regarding `COc1cc(C[C@@H](C)N)c(OC)cc1Br`, the max response is 0.803% (inactive). Turning to `Clc1ccc(CO/N=C(\Cn2ccnc2)c2ccc(Cl)cc2Cl)c(Cl)c1`, the Potency is 10 µM (active). Turning to `COc1cc(CC(C)N)cc2c1OCO2` (stereo not drawn), the max response was -6.22% (inactive). On the same count and under the same terms, for `O=C(N[C@@H]1N=C(c2ccccc2F)c2cccc3c2N(CC3)C1=O)c1cc2ccccc2[nH]1` the value was -8.36% (inactive); for `C=CC[C@]1(O)CC[C@H]2[C@@H]3CCC4=CC(=O)CCC4=C3C=C[C@@]21C`, 1.81% (inactive).

`CNC(=O)Oc1ccc2c(c1)[C@]1(C)CCN(C)[C@@H]1N2C`: the Potency is 11.2 µM (active) and 3.55 µM (active).
